Sampled rows, rich in hits. Any-hit rate of the full collection: about 2%.
LDHA inh = qHTS assay for inhibitors of human lactate dehydrogenase. purified LDHA, NADH/diaphorase-resazurin fluorescence; hits give low values. AID 1347041, 2019. L-lactate dehydrogenase A chain (Homo sapiens), P00338. activity change, % (values are at about 110 or 230 µM). actives 0.15% (n = 480,000); in the data active = activity change below about -30%; inconclusive = mostly about -25% to -30%
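Human LDH5 (2 nM) was incubated with 0.06 mM NADH and 0.2 mM pyruvate for 5 min at room temperature in Tris pH 7.4. Remaining NADH was coupled through diaphorase/resazurin, and resorufin fluorescence was read at 0 and 20 min.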
TDP-43 yeast inh = qHTS of TDP-43 Inhibitors; TDP-43 expressing yeast growth rescue, BacTiter-Glo, 24 h; Potency, µM (titrated, usually from 46.1 µM), most hits filed as activators; actives 1.8% (n = 410,000); AID 652104, 2013; also: nearly all actives have a fitted effect of over 50% in size
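Luminescence from BacTiter-Glo reports growth of TDP-43-expressing yeast after 24 hr at 30 deg C with compound. Cells were raffinose-pregrown to mid-log, then seeded in galactose medium at OD600=0.02.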
aSyn yeast inh = qHTS of alpha-syn Inhibitors; Yeast expressing alpha-synuclein, growth rescue, BacTiter-Glo, 24 h; Potency, µM (series often up to 46.1 µM), actives largely listed as activators; actives 0.14% (n = 370,000); also: nearly all actives have a fitted effect of over 65% in size
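Readout is rescue of growth in alpha-synuclein-expressing yeast, so inhibitors of toxicity appear as activators. Growth after 24 hr at 30 deg C in galactose medium is quantified by luminescence.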
mIDH1 inhibitor = qHTS for Inhibitors of mutant isocitrate dehydrogenase 1 (IDH1): qHTS; IDH1-R132H enzyme, NADPH consumption, diaphorase/resazurin fluorescence; Isocitrate dehydrogenase [NADP] cytoplasmic (Homo sapiens), O75874; AID 602179, 2012; actives 0.093% (n = 390,000); Potency, µM (series often up to 76.6 µM), hits mostly inhibitors; also: nearly all actives have a fitted effect of over 65% in size
Target sequence (O75874 whole entry R132H, stated change not applied): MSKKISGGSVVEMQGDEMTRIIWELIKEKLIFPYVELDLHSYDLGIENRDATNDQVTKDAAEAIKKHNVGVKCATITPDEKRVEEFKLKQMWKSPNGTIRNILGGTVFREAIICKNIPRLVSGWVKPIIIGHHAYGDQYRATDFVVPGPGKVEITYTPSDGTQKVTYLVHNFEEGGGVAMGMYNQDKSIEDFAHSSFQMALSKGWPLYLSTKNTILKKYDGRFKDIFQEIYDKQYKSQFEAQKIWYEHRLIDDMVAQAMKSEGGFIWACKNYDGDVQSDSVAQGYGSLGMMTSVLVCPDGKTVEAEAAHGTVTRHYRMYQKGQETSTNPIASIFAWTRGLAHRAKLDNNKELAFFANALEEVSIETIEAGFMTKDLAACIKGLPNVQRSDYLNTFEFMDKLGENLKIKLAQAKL
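IDH1-R132H (0.5 ug/mL) preincubated 30 min with compound, then NADPH (0.016 mM) and alpha-KG (2 mM) added; 80 min at RT, pH 7.5. Remaining NADPH coupled via diaphorase/resazurin to fluorescence (540/590 nm); concentration-response curves normalized to no-enzyme control.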
FUS suppressor = qHTS for Suppressors of FUS Proteinopathy: Primary screen using FUS-linked yeast assay; S. cerevisiae FUS-expressing, growth rescue, OD600, 24 h; Potency, µM (titrated, usually from 76.6 µM), usual class: activators; actives 0.24% (n = 390,000); also: nearly all actives have a fitted effect of over 55% in size
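Absorbance at 600 nm, taken 24hr after compound addition, measured rescue of FUS-yeast growth at 30C. Induction used 2% galactose with seeding at OD 0.005. Controls: CP55940 from 92uM final, DMSO only.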
Abeta yeast res = qHTS for compounds that reverse cellular toxicity of Amyloid beta (A-beta) peptide in yeast: Primary Screen. actives 0.063% (n = 410,000). yeast expressing A-beta42, growth rescue, OD600, 48 h; response scale: 0% DMSO, 100% iron-clioquinol control. Potency, µM (top dose mostly 46.1 µM), actives largely listed as activators; also: nearly all actives have a fitted effect of over 55% in size
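Growth rescue measured by 600 nm absorbance after 48 h yeast culture at 30 C with compound. Values normalized between DMSO and an equimolar ferric chloride plus clioquinol control.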
Hits are given with their value; n = inactive; u = inconclusive; x = not tested or not shown; ! = a repeat was not active; [ ] = another dose, or the depositor's remark. Unless noted, calls follow the shape of the dose curve; as a rule, active = well fitted curve in the direction sought with a large enough effect; inconclusive = small, poorly fitted or top-dose-only effect, or another doubt; inactive = no such curve, though single readings can be large; an effect the other way counts as inactive or inconclusive.

SMILES | LDHA inh | TDP-43 yeast inh | aSyn yeast inh | mIDH1 inhibitor | FUS suppressor | Abeta yeast res
Cc1cccc(Nc2nc(C)c(C(=O)N(C)C)s2)c1 | n | x | x | x | x | x
OC(c1ccc(F)c(F)c1)c1nc(-c2cccs2)cs1 (configuration not stated) | n | 22.4µM | n | x | n | n
Cn1c(O)c(/C=C2\C=Nc3ccccc32)sc1=Nc1ccc(C(=O)O)cc1 | -35.1 | n | n | n | n | n
O=C(Nc1ccccc1)C1=C[C@H](c2csc3ccccc23)C[C@H](OCc2ccc(CO)cc2)O1 | n | n | n | n | 11µM | n
Cc1ccc(NC(=O)/C(C#N)=C/c2cc(C)n(-c3ccc(Br)cc3)c2C)cc1C | n | 4µM | x | n | u | n
NC(=S)NCc1ccco1 | n | x | x | x | x | x
COc1cccc(CNC(=O)COC(=O)C2CCN(c3ccc(C(F)(F)F)cn3)CC2)c1 | n | 13µM | n | n | x | n
CCOc1ccc(-n2c(SCC(=O)Nc3ccc(S(=O)(=O)Nc4cc(C)nc(C)n4)cc3)nnc2-c2ccncc2)cc1 | x | x | x | x | n | x
O=C(NCCc1csc2nc(-c3ccccc3F)nn12)c1ccccc1C(F)(F)F | n | 18µM | x | n | n | n
O=C(c1ccc(F)cc1F)N1CCN(S(=O)(=O)c2ccc3c(c2)OCCO3)CC1 | n | 13µM | n | n | x | n
COc1ccc(NC(=O)CCN2CCN(S(=O)(=O)c3ccc(C(C)C)cc3)CC2)cc1 | n | n | n | n | n | n
COc1cc(/C=C/c2nc3cc(Cl)ccc3o2)cc(OC)c1OC | n | x | x | x | x | x
CCN(CC)S(=O)(=O)c1ccc(C(=O)OCn2nnc3ccccc3c2=O)cc1 | n | n | 3.16µM | n | n | n
Cc1csc(NC(=O)Cc2ccc(Br)cc2)n1 | n | 10µM | n | n | n | n
CCCc1cc(=O)[nH]c(Nc2nc(C)c3ccc(C)cc3n2)n1 | n | x | x | x | x | x
Cc1ccc2c(c1)-c1c(cnn1CC(=O)N1CCN(c3ccccc3F)CC1)CO2 | n | 20µM | x | n | n | n
CCCCNc1nc(-c2cccc(OC)c2O)nc2ccccc12 | n | x | x | x | x | x
CCNC(=O)O/N=C1\CCCCC1c1ccc([N+](=O)[O-])cc1[N+](=O)[O-] (configuration not stated) | n | 14.1µM | n | n | n | n
O=C(NCc1ccccc1)C(c1ccc(C(F)(F)F)cc1)n1c(=O)c(-c2cc3ccccc3[nH]2)nc2ccccc21 (configuration not stated) | n | n | 7.08µM | x | u | u
Cc1cccc(N2CCN(C(=O)C(C)n3nc(C)n4c(cc5occc54)c3=O)CC2)c1C (configuration not stated) | n | 22.4µM! | n | n | n | n
COc1ccc(NC(=O)C(C2CC2)n2c(=O)c(-c3cc4ccccc4[nH]3)nc3ccccc32)cc1 (configuration not stated) | n | n | 14.1µM | x | u | n
Cc1ccc2c(c1)-c1c(cnn1CC(=O)N(Cc1ccco1)C1CCCCC1)CO2 | n | 35µM | n | n | n | n
COc1ccccc1OCC(=O)Nc1ccc(-c2nc3ccccc3o2)cc1 | n | x | x | x | x | x
COc1cc(C2CC(=O)Nc3nc(C)[nH]c(=O)c32)ccc1OCc1ccccc1Cl (configuration not stated) | n | x | x | x | x | x
COc1cccc(C2CC(=O)Nc3c2ccc(C)c3C)c1OC (configuration not stated) | n | 18µM | x | n | n | n
SMILES | LDHA inh | TDP-43 yeast inh | aSyn yeast inh | mIDH1 inhibitor | FUS suppressor | Abeta yeast res
COC(=O)c1ccccc1OCCCCN1CC(C)OC(C)C1 (configuration not stated) | -31 | n | n | n | n | n
Cc1ccc(C(=O)Nc2nccc(-c3cccs3)n2)cc1 | n | 12.6µM | n | n | n | n
O=C(OCc1cc(Cl)cc2c1OCOC2)c1cccnc1Cl | n | u | 16µM | n | n | n
CN1/C(=C\C=N\O)C(C)(C)c2ccccc21 | n | n[0.397 µM] | n | n | n | n
CN(C)CCNc1oc(-c2ccc(F)cc2)nc1S(=O)(=O)c1ccc2c(c1)OCCO2 | n | x | x | x | x | x
CCOc1ccccc1OCCOCCN1CCN(Cc2ccccc2)CC1 | -31 | n | n | n | n | n
O=C(NC(=S)NNC(=O)c1ccco1)c1ccccc1 | n | u | 12.6µM | n | n | u
O=C(Nc1ccccc1)O/N=C/c1ccc(F)cc1 | n | 10µM | n | n | n | n
COc1ccc(-c2nc(CNS(=O)(=O)c3ccc(F)cc3)cs2)cc1 | n | n | x | x | n | n
CCn1cnc2c1c(=O)n(CC(=O)NCC(C)(C)N1CCOCC1)c(=O)n2Cc1ccccc1 | n | x | x | x | x | x
CCN(CC)c1cc(C)nc2nc(-c3ccc(C)cc3)nn12 | n | 20µM | x | n | n | n
COc1ccc(CCNS(=O)(=O)c2cc(-c3cc(C)no3)ccc2OC)cc1OC | n | n | x | n | n | n
COc1ccc(C2C(C(=O)c3ccc(C)o3)=C(O)C(=O)N2c2cc(C)on2)cc1OC (configuration not stated) | n | n | n | n | n | n
CC(C)(C)NC(=O)C[n+]1ccc(C(N)=O)cc1 | n | n | 35µM | n | n | n
O=C(COc1ccc(Br)cc1)Nc1nc(-c2ccc(Br)o2)ns1 | n | x | x | x | x | x
CC1CCCN(C(=O)CSc2c3c(nc4cc(Cl)ccc24)CCCC3)C1 (configuration not stated) | n | 18µM | x | n | n | n
Cc1cc(N2CCN(S(=O)(=O)c3ccccc3F)CC2)nc(C(C)C)n1 | n | x | x | x | x | x
COc1ccc([C@H]2CC(=O)C=C(c3ccccc3)C2)cc1 | n | 18µM | n | n | n | u
COc1cccc(C2C3=C(CC(C)(C)CC3=O)Nc3cc4c(cc32)OCO4)c1OC (configuration not stated) | n | x | x | x | x | x
O=C(NCc1cccnc1)c1ccc(/C=C/c2ccc3ccccc3n2)cc1 | n | x | x | x | x | x
CC(NC1CCCc2ccccc21)C(=O)c1c[nH]c2ccccc12 (configuration not stated) | n | x | x | x | x | x
Cn1c(Oc2ccc(F)cc2)c(C#N)c(=O)n(C)c1=O | n | x | x | x | x | x
O=C(NC(=S)Nc1ccc(F)cc1)C1CCCCC1 | n | n | n | n | n | 5.01µM
O=C(/C=C/c1cccc([N+](=O)[O-])c1)c1ccc([N+](=O)[O-])o1 | n | n | n | u | n | n
CC[C@@H]1C(c2ccccc2)=NN(c2ccc(Br)cc2)[C@H]1C(=O)N1CCOC1=O | n | u | u | n | n | n
CC(=O)NC(c1ccc(F)c(F)c1)c1nc(-c2ccc3c(c2)OCO3)cs1 (configuration not stated) | n | n | n | x | n | n
O=C(O)c1cccc(Oc2ccc([N+](=O)[O-])cc2)c1 | n | 18µM | n | n | n | n
CC(C)Oc1ccc(-c2cc(C(=O)O)c3ccccc3n2)cc1 | n | x | x | x | x | x
Cc1ccc(-c2cc(C(=O)OCC(=O)NC(=O)NC(C)(C)C)c3ccccc3n2)o1 | n | x | x | x | x | x
